# High-throughput results (PubChem)
# aSyn 5UTR act = Activators via SNCA 5'UTR binding, MLPCN. alpha-synuclein 5'UTR reporter, activators screen. activity score, % (tested at 7.5 µM), hits read low. 300,000 tested, 7.1% active. AID 1814; in the data active = activity score below about -60%
# An asterisk follows results filed as active. The list is a sample of the results.
SMILES,aSyn 5UTR act
O=C1Nc2ccc3sc4ccccc4c3c2C1=O,-68.8*
COc1cc2ccccc2cc1C(=O)Nc1cccnc1,-138.6*
Cc1nc2ccc(Cl)cc2nc(C)/c1=N\O,-219.3*
O=C(Nc1ccccc1)c1ccc2ccccc2n1,-178.0*
COc1ccc(CN(C(=O)c2cc3ccccc3oc2=O)C2CCS(=O)(=O)C2)cc1OC (stereo not drawn),-114.8*
COc1ccccc1NS(=O)(=O)c1cccc(NC(=O)c2cc3ccccc3oc2=O)c1,-113.9*
CS(=O)(=O)c1nc(-c2cccs2)cc(C(F)(F)F)n1,-89.9*
COc1ccc(N=c2cc(-c3ccc(O)cc3)oc3ccccc23)cc1,-62.5*
COc1ccc(C(=O)N2CCn3c2nc2ccccc23)cc1,-108.4*
COc1ccc(C(CC(=O)Nc2ccccn2)N2Cc3ccccc3C2=O)cc1 (stereo not drawn),-113.4*
COc1cc2c(cc1NC(=O)c1ccc3c(c1)OCO3)oc1ccccc12,-285.2*
COc1ccc(C2C(C#N)=C(N)Nc3nc4ccccc4n32)cc1 (stereo not drawn),-179.4*
Cc1ccccc1NC(=O)/C=C/c1ccc([N+](=O)[O-])s1,-80.4*
CC(=O)c1ccc(/C=C/c2nc3ccccc3n2C)o1,-90.6*
COc1ccc2cc3cc(C(=O)NCCCN4CCc5ccccc5C4)sc3nc2c1,-198.0*
CCCc1nc2c(sc3nc4c(cc32)COC(C)(C)C4)c(=O)n1Cc1ccco1,-64.7*
CCOC(=O)C1CCN(C(=O)CN2C(=O)COc3ccc(C(C)(C)C)cc32)CC1,-111.2*
CCOC(=O)C(C#N)c1ccccn1 (stereo not drawn),-69.6*
CC(C)CN1CCC(=O)N(CCSc2ccccc2)CC1,-107.3*
CCN(CC)CCn1c2ccccc2c2cnc(N)c(C#N)c21,-655.4*
O=c1c2ccccc2nnn1-c1ccc(Br)cc1,-169.5*
COc1cccc(NC(=O)Nc2cccs2)c1,-80.4*
Cc1cc(NC(=O)c2cccc(Oc3ccccc3)c2)n[nH]1,-109.0*
Cc1ccc(-c2nnc(SCC(=O)Nc3ccccc3F)o2)cc1,92.1
Brc1ccccc1OCCCCn1cnc2ccccc21,-138.1*
SMILES,aSyn 5UTR act
Cc1ccc(S(=O)(=O)n2nc(-c3ccco3)nc2SCc2ccccc2)cc1,-73.6*
O=c1c(N2CCCCC2)coc2ccccc12,-86.2*
COC(=O)c1cc(-c2ccc(OC)cc2)n[nH]1,-103.2*
COc1cc2c(cc1NC(=O)COC(=O)CNC(=O)c1ccccc1)oc1ccccc12,-94.3*
CC(=O)N1CCc2cc(S(=O)(=O)NCCC(=O)Nc3ccc4c(c3)OCCO4)ccc21,-175.8*
Cc1ccc(NC(=O)c2cc3c(s2)CCCC3)cc1,-192.7*
OCc1ccccc1OCCCOc1cccc2cccnc12,-82.8*
Fc1cccc(Nc2cc(-n3cccn3)ncn2)c1,-147.5*
CC(Cc1cccs1)NC(=O)Nc1cccc(Cl)c1 (stereo not drawn),-62.5*
O=C(NC(=O)c1ccccc1)NC1(C(F)(F)F)OCCO1,-113.1*
O=C(Nc1nc(-c2cc(Cl)sc2Cl)cs1)c1cccs1,-157.7*
COc1ccc(-c2coc3cc(O)ccc3c2=O)cc1O,-89.6*
Cn1nc(CC(=O)Nc2ccc(N3CCN(C(=O)OC(C)(C)C)CC3)cc2)c2ccccc2c1=O,77.4
C/C(=N\Nc1ncc(Cl)cc1Cl)c1ccccn1,100.5
CCOc1ccc2c(c1)sc(=NC(=O)C1CC1)n2C,-215.2*
COc1ccccc1/C=C/C(=O)NCCC1=CCCCC1,-149.9*
O=c1c(O)c(-c2ccc3c(c2)OCO3)oc2ccccc12,-132.9*
COc1ccc(N/C=C\C(=O)c2ccc3ccccc3c2)cc1,-211.7*
NC(=O)C1CCN(c2ncnc3c(-c4ccccc4)nsc23)CC1,-112.5*
O=C(Nc1ccc(Cl)cn1)c1ccc(COc2ccccc2Br)o1,-116.7*
O=C(COc1ccc2ccccc2c1Br)N1CCCC1,-90.5*
COc1ccc(/C=C/C(=O)c2cc(Cl)ccc2O)c(OC)c1,-79.9*
COc1cc(Cl)c(C)cc1NC(=O)c1cccc(OC)c1OC,-137.3*
Brc1c(-c2ccc3c(c2)OCO3)nc2ncccn12,-83.8*
COc1ccc(-c2csc(Nc3cc(C)ccn3)n2)cc1OC,-235.6*
SMILES,aSyn 5UTR act
CC(=O)Nc1cccc(NC(=S)Nc2cccc3ccccc23)c1,-116.1*
Cc1nnc(NC(=O)c2cccc(Br)c2)s1,-95.9*
CC(=O)c1sc(-c2ccccc2)cc1N,-63.2*
COc1ccc(/C=C2\N=C(SC)N(c3ccccc3OC)C2=O)cc1,-66.3*
O=C(Nc1cccc2cccnc12)c1ccc(Br)o1,-97.5*
Clc1ccc(-c2cnc3n2CCC3)cc1,-103.1*
CC1(C)COCN1S(=O)(=O)c1ccc(C(=O)Nc2nnc(-c3ccc(Cl)s3)o2)cc1,92.4
Cc1ccc(C(=O)n2c(N)nc3ccccc32)cc1,81.1
COc1ccc(CCn2c(=N)c(C(=O)NC3CCCC3)cc3c(=O)n4ccccc4nc32)cc1OC,-61.9*
Clc1ccc(-c2nnn(Cc3nc4ccccc4s3)n2)cc1,-138.5*
Cc1cc(CNC(=O)Cc2c(F)cccc2Cl)nn1C,-71.6*
COc1ccc(C(=O)Nc2ccc3cn[nH]c3c2)c(OC)c1,-98.6*
CN1CCN(C(=O)c2cc(COc3ccccc3)on2)[C@@H](c2ccccc2)C1,-165.7*
COc1ccccc1C(=O)N(CCC1CCCN1C)c1nc2ccccc2s1 (stereo not drawn),-103.2*
C=CCNC(=O)c1ccc(-c2cccc([N+](=O)[O-])c2)o1,-115.3*
COc1ccc(C(=O)Nc2cc3c(cc2Cl)OCCCO3)cc1,-148.2*
O=C(Nc1nc2ccccc2s1)C1CCN(S(=O)(=O)c2cc([N+](=O)[O-])ccc2Cl)CC1,-80.6*
c1ccc(COc2ccc(OCCCn3cncn3)cc2)cc1,-101.5*
O=C(Nc1ccc(Cl)cc1)OCc1ccccn1,-134.0*
CCOC(=O)c1c(NC2OC(=O)c3c2ccc(OC)c3OC)sc(C(=O)OC(C)(C)C)c1C (stereo not drawn),-79.5*
O=C(CSc1nnc(-c2ccc(C(F)(F)F)cn2)o1)Nc1cccc(Cl)c1,-191.8*
O=c1c2ccccc2nnn1CSc1ccccc1,-74.7*
Clc1ccc(Nc2ccc(NCc3ccccc3)nn2)cc1,-72.4*
CCc1ccccc1NC(=O)c1cc(-c2cccs2)on1,-125.3*
COCCCNc1nc(N)c([N+](=O)[O-])c(NCc2ccccc2)n1,56.5
SMILES,aSyn 5UTR act
Cc1cc(NC(=O)c2cccs2)ncc1NC(=O)C(C)C,-144.6*
CCCCC(=O)NC(c1ccc(C(C)C)cc1)c1ccc2cccnc2c1O (stereo not drawn),111.8
CC(C)NC(=S)N/N=C/c1c[nH]c2ccccc12,-123.8*
CCc1ccc(NC(=S)Nc2ccc3cn[nH]c3c2)cc1,-195.6*
O=c1c(/C=C(\O)c2ccc(F)cc2)nc2ccccc2n1-c1ccccc1,-130.0*
COc1ccc(-n2c(-c3ccc(Br)cc3)c[n+]3c2CCc2ccccc2-3)cc1,-91.0*
Brc1ccc(/C=N/Nc2ccccn2)cc1,-193.2*
COc1ncccc1-c1nnn(-c2ccc(Cl)nc2)n1,-74.0*
